In PubChem BioAssay AID488922 (Johns Hopkins Ion Channel Center, 2010):
Among all 310,000 compounds or so, about 3,800 (1.2%) were called active.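 How the source made its calls: active means ratio B-score over 3 SD below the library mean, with starting fluorescence within 5 SD of its mean; inactive means the rest, inconclusive results apart.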 Only a selection was taken, and actives are over-represented in it overall.

The compounds below were run against Potassium channel subfamily K member 9 (Homo sapiens) (UniProt Q9NPC2) (assay: blockers of human TASK-3 (KCNK9) channel – HEK293 cells, thallium flux, primary screen (AID 488922;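 on B-score: negative B-score means less thallium flux so channel inhibition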)). Conditions: HEK293 KCNK9, FluxOR thallium flux fluorescence, at 10 µM; hits give low values.
Potassium channel subfamily K member 9 (Homo sapiens), sequence (Q9NPC2 whole entry, looked up): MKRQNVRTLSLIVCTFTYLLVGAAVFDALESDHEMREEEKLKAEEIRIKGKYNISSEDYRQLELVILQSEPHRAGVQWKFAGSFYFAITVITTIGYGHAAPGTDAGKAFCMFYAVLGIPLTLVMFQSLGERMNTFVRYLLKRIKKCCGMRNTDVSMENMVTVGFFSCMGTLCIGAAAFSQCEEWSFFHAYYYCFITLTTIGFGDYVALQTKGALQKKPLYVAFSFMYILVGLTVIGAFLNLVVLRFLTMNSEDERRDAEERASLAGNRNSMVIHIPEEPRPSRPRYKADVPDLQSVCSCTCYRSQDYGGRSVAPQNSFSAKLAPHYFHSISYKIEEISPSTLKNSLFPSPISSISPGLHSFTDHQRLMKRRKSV

Row | SMILES | B-score
1 | Cc1csc(/N=C/N(C)C)c1C#N | inactive
2 | COc1ccc(C(=O)NN2C(=O)C3C(c4ccccc4)C=CC(c4ccccc4)C3C2=O)cc1 (configuration not stated) | -8.93 (active)
3 | COc1cccc(CNc2nc3nc4c(c(=O)n3[nH]2)CCC4)c1 | inactive
4 | Cc1ccc(NC(=O)c2cc3ccccc3o2)cc1 | inactive
5 | O=C(Cn1cc(C(=O)c2cccs2)c2ccccc21)NCc1cccs1 | -13.5 (active)
6 | CSCC[C@H](NC(=O)CCCn1nnc2ccccc2c1=O)C(=O)O | inactive
7 | COc1ccc(C(C)=O)cc1COc1ccc(Cl)c(C)c1 | -10.5 (active)
8 | Cc1ccc(-c2csc(NCCc3nc4cc(Cl)c(Cl)cc4n3CCOCCO)n2)cc1 | -9.6 (active)
9 | COc1ccc(Nc2ncnc3sc(-c4ccccc4)cc23)c(OC)c1 | -9.69 (active)
10 | O=C(COc1ccc(NC(=O)c2ccccc2[N+](=O)[O-])cc1)c1ccc(F)cc1 | inactive
11 | O=C(NCC(=O)N1CCCC(C(F)(F)F)C1)c1ccccc1F (configuration not stated) | inactive
12 | O=C(CNC1CCCCC1)NCC1(c2ccccc2)CCCC1 | -7.46 (active)
13 | CN(CC(=O)Nc1cccc(F)c1)C(=O)C1=COCCO1 | inactive
14 | Cc1ccc(Cl)cc1NC(=S)N(CCN(C)C)Cc1cccs1 | inactive
15 | O=C(Nc1ccc(Cl)c(Cl)c1)N1CC=C(c2ccccc2)CC1 | -8.34 (active)
16 | Cc1onc(-c2ccccc2Cl)c1C(=O)N(Cc1ccc(N(C)C)cc1)C(C)C | inactive
17 | O=C(Nc1cccnc1)c1cc([N+](=O)[O-])ccc1Cl | inactive
18 | O=C(Nc1ccccc1N1CCCC1)c1ccc2ccccc2c1 | inactive
19 | Cc1ccc(NS(=O)(=O)c2ccc(-c3coc(C)n3)cc2)c(C)c1 | inactive
20 | Cc1cs/c(=N\N=C\c2ccc(O)cc2)n1Cc1ccco1 | -6.66 (active)
21 | COc1ccc(N2CCN(C(=O)CNC(=O)c3ccc(Br)o3)CC2)cc1 | inactive
22 | Brc1ccc(C2CC(c3ccccc3)=Nc3ccccc3N2)cc1 (configuration not stated) | -9.6 (active)
23 | CSc1ccc(/C=C/C(=O)NC23CC4CC(CC(C4)C2)C3)cc1 | inactive

Row | SMILES | B-score
24 | Cc1ccc(S(=O)(=O)N(CCCN(C)C)Cc2ccc3c(c2)OCO3)cc1 | inactive
25 | O=C(Oc1ccccc1C(=S)N1CCCCC1)c1cc([N+](=O)[O-])cc([N+](=O)[O-])c1 | inactive
26 | CCCc1cc(=O)oc2cc(OCC(=O)Nc3ccc(CN4CCOCC4)cc3)c(Cl)cc12 | inactive
27 | O=C(CN1C(=O)S/C(=C\c2ccccc2Cl)C1=O)NC1C=CS(=O)(=O)C1 (configuration not stated) | inactive
28 | CC(=O)N[C@@H](C)C(=O)N1CCC(n2nccc2NC(=O)CCCc2ccccc2)CC1 | inactive
29 | Cc1cc(C)n2nc(CNS(=O)(=O)c3c(F)c(F)c(F)c(F)c3F)nc2n1 | inactive
30 | CCOC(=O)c1cc(C(=O)Nc2ccc(S(=O)(=O)Nc3ccc(OC)cc3)cc2)nn1C | inactive
31 | CC(C)CC(COCc1ccc(Cl)cc1)N1CCN(C(=O)c2ccc(C(F)(F)F)cc2)CCC1=O (configuration not stated) | -8.19 (active)
32 | Cc1cccc(C)c1NC(=S)N(Cc1cccnc1)Cc1ccccc1Cl | inactive
33 | O=C(/C=C/c1cccc(C(F)(F)F)c1)N1CCN(c2ccccn2)CC1 | inactive
34 | CNc1ccc([N+](=O)[O-])cc1C(=O)O | inactive
35 | Cc1cccc(C(=O)Nc2ccccc2N2CCN(c3ccc(F)cc3)CC2)c1 | -9.31 (active)
36 | COc1cc2c(C(=O)N(C)c3cc(Cl)ccc3OC)cn(C)c(=O)c2cc1OC | inactive
37 | COc1ccc(S(=O)(=O)N2CCN(C(=O)N(C)C)C2C)cc1 (configuration not stated) | inactive
38 | COc1ccc(Nc2ncnc3sc(C)cc23)cc1 | inactive
39 | O=C1c2ccccc2C(=O)C1c1ccccc1F | inactive
40 | COc1ccc(COC(=O)NC(C(=O)O)c2ccccc2)cc1 (configuration not stated) | inactive
41 | O=C(Nc1ccccc1)O/N=C1/CCCc2occc21 | inactive
42 | CNC(=S)N/N=C/c1cn(Cc2ccc(C)cc2)c2ccccc12 | inactive
43 | Cc1cc(Cl)ccc1C(=O)C1CCCN(C(=O)CCN2CCCO2)C1 (configuration not stated) | inactive
44 | COc1ccc(CN2CCC(c3nc4ccc(Cl)cc4[nH]3)CC2)cc1 | inactive
45 | COc1ccc(NC(=O)CN(C)CC(=O)Nc2cccc(C(F)(F)F)c2)cc1 | -11.5 (active)
46 | O=C(/C=C/c1ccc(N2CCOCC2)cc1)c1ccccc1 | inactive

Row | SMILES | B-score
47 | O=[N+]([O-])c1ccc2c(c1)Nc1nc3ccccc3nc1N2 | inactive
48 | COc1ccc(-c2nc(CCNC(=O)c3ccc(Br)o3)cs2)cc1 | -10.5 (active)
49 | COc1cccc(N2CC(NC(=O)c3ccc4ccccc4c3)CC2=O)c1 (configuration not stated) | inactive
50 | O=C1CCCC(O)=C1N=Nc1ccc2ncsc2c1 | inactive
51 | O=C(COC(=O)c1cc2c(s1)CCCC2)NCc1ccccc1Cl | inactive
52 | CCOc1ncccc1C(=O)OCC(=O)NC1CC1 | inactive
53 | COc1cc(/C=N/NC(=O)c2ccc(N3CCCC3=O)cc2)ccc1O | inactive
54 | O=C(CSc1ncn[nH]1)Nc1nc(-c2cccc([N+](=O)[O-])c2)cs1 | inactive
55 | COc1ccc(-c2nnn(CC(=O)N(CCO)C(C(=O)NC3CCCC3)c3ccc(F)cc3)n2)cc1 (configuration not stated) | inactive
56 | COc1ccc(CNC(=O)C2CCCC2)cc1 | inactive
57 | O=S(=O)(Cc1noc(-c2ccc(OC(F)(F)F)cc2)n1)c1ccc(F)cc1 | inactive
58 | CCCCNC(=O)N1CCN(S(C)(=O)=O)CC1 | inactive
59 | COc1cc(NC(=O)c2ccccc2)c(OC)cc1NC(=O)Cc1ccccc1 | inactive
60 | COc1ccc(C)cc1NC(=O)C(Sc1ccccc1)c1ccccc1 (configuration not stated) | -8.19 (active)
61 | COCCCNC(=S)N1CCN(c2nc(-c3cccc(OC)c3)cs2)CC1 | inactive
62 | OC(c1ccc(Cl)cc1)C(CN1CCOCC1)c1ccccc1 (configuration not stated) | inactive
63 | CC(c1ccccc1)n1c(NCCCn2ccnc2)nc2c1c(=O)[nH]c(=O)n2C (configuration not stated) | inactive
64 | CC(C)C(=O)NC(=S)Nc1ccccc1F | inactive
65 | CCc1ccc(NC(=O)Cn2nc(C)c([N+](=O)[O-])c2C)cc1 | inactive
66 | NC(=O)c1sc2nc3c(c(-c4ccccc4)c2c1N)CCC3 | inactive
67 | CCN(CC)CCn1cnc2c1c(=O)n(CCOC(=O)c1cc(OC)c(OC)c(OC)c1)c(=O)n2C | inactive
68 | Cc1cc(Cl)ccc1OCc1nc(-c2ccncc2)no1 | inactive
69 | COc1ccc(-n2c(=O)[nH]c3cc(C(=O)NCCc4ccc(OC)c(OC)c4)ccc3c2=O)c(OC)c1 | inactive

Row | SMILES | B-score
70 | CCOC(=O)[C@@H]1[C@H]2COc3cc(OC)ccc3[C@H]2N2C(=O)N(c3ccc(F)cc3)C(=O)[C@]12C | inactive
71 | CCCCNS(=O)(=O)c1ccc2nc(SCC(=O)Nc3cc(C)cc(C)c3)[nH]c2c1 | inactive
72 | COc1cccc(CN2CCNC(=O)C2CC(=O)N(C)CCc2ccccn2)c1 (configuration not stated) | inactive
73 | COc1ccc(C)cc1NC(=O)NCCCCc1ccccc1 | inactive
74 | Cc1cc(C)c(S(=O)(=O)N(C)CC(=O)NCC2CCCO2)c(C)c1 (configuration not stated) | inactive
75 | c1ccc(-c2nc(NCc3ccco3)c3ccccc3n2)cc1 | -6.58 (active)
76 | CCOC(=O)C1=C(c2ccccc2)O/C(=C(/C(=O)OC)C(F)(F)F)S1 | inactive
77 | CC(C)C(c1nnnn1CCc1ccccc1)N1CCN(C(=O)c2ccco2)CC1 (configuration not stated) | inactive
78 | O=C(Nc1cccc(Cl)c1)Nc1ccccc1NS(=O)(=O)c1cccs1 | -7.87 (active)
79 | O=C(Cc1ccc(F)cc1)N1CCN=C1SCc1cccc([N+](=O)[O-])c1 | inactive
80 | Cc1cccc(CC(=O)N2CCN=C2SCc2ccc([N+](=O)[O-])cc2)c1 | inactive
81 | O=C(COC(=O)c1cccs1)NCc1cccs1 | inactive
82 | CCc1ccc(-c2cc(C(=O)NN3CCN(C)CC3)c3ccccc3n2)cc1 | inactive
83 | O=C(N/C(=C\c1ccc(O)cc1)C(=O)N1CCCCC1)c1ccccc1 | inactive
84 | CC(C)(C)c1nnc(NC(=O)C2c3ccccc3Oc3ccccc32)s1 | inactive
85 | O=C(c1ccc(CSc2ccccc2)cc1)N1CCCCCC1 | inactive
86 | COc1ccc(OC)c(CNC(=O)CCc2nc(-c3cccs3)no2)c1 | inactive
87 | CC1CCCN(CC(=O)Nc2cc(Cl)ccc2Oc2ccccc2)C1 (configuration not stated) | inactive
88 | O=C(CN1C(=O)/C(=C\c2ccccc2F)SC1=S)Nc1nc2ccccc2s1 | -7.2 (active)
89 | O=C(O)COCC(=O)NCc1csc2ccc(Cl)cc12 | inactive
90 | CC[n+]1cc(C)ccc1/C=C/c1ccc(N(C)C)cc1 | -6.65 (active)
91 | O=C(N/N=C/c1ccccn1)c1cccc(NC(=O)c2ccc(Cl)cc2)c1 | -8.92 (active)
92 | CC1(C)CC(=O)C(C2c3ccccc3S(=O)(=O)c3ccccc32)C(=O)C1 | inactive

Row | SMILES | B-score
93 | CCN(CC)CC1(O)CCN(C(=O)c2ccc(Cl)c(Cl)c2)CC1 | inactive
94 | O=C(NN1C(=O)C2C3C=CC(O3)C2C1=O)c1ccccc1 (configuration not stated) | inactive
95 | CN(C)c1ccc(CNC(=O)CN2C(=O)COc3ccc(S(=O)(=O)N4CCCC4)cc32)cc1 | inactive
96 | Cc1noc(C)c1C(=O)OCC(=O)N1CCN(S(=O)(=O)c2ccc3ccccc3c2)CC1 | inactive
97 | O=C(c1cccc([N+](=O)[O-])c1)N1CCN(Cc2ccccc2)CC1 | inactive
98 | CCOc1ccc(C(=O)CCN2CCOCC2)cc1 | inactive
99 | COc1ccc(C)cc1NC(=O)Nc1ccccc1SC | inactive
100 | CCOC(=O)c1[nH]c(C)c(C(=O)OCC(=O)N2c3ccccc3CC2C)c1C (configuration not stated) | inactive
101 | O=C(Nc1ccc(Oc2ccccc2)cc1)c1ccco1 | -10.1 (active)
102 | CCSc1nnc(-c2cc3c(s2)-c2ccccc2CC3)o1 | inactive
103 | O=C(NCCCO)/C(=C\C=C\c1ccccc1)NC(=O)c1ccccc1Cl | inactive
104 | O=C(NCCN1CCOCC1)c1ccc2c(c1)N(Cc1ccc(Cl)cc1)CCS2 | inactive
105 | CCOC(=O)C(C)Sc1nc2ccccc2c(=O)n1CC1CCCCC1 (configuration not stated) | -11.7 (active)
106 | O=c1c2c3c(sc2n(CCN2CCCC2)c(=O)n1Cc1ccccc1)CCCCC3 | inactive
107 | COc1cc(OC)cc(C(=O)OCC(=O)Nc2sccc2C(N)=O)c1 | inactive
108 | Cc1cc(C)c(C)c(S(=O)(=O)Nc2ccc(O)cc2)c1C | inactive
109 | O=C(Nc1nonc1-c1ccc(Cl)cc1)c1ccco1 | inactive
110 | O=C(c1cccc(S(=O)(=O)N2CCCC2)c1)N(Cc1ccco1)C1CCS(=O)(=O)C1 (configuration not stated) | inactive
111 | C[n+]1cc(-c2ccccc2)oc1-c1ccccc1 | inactive
112 | CCOC(=O)N1CCC(N(CCOC)C(=O)Nc2ccc(C)c(C)c2)CC1 | inactive
